High-throughput results: PubChem, NMMLSC
Avidin fluor = avidin bead compound fluorescence profile; Avidin beads, compound fluorescence 488/530 nm, flow cytometry; hits give high values; fluorescence (KMESF) at 10 µM; 0.38% of 220,000 active; AID 1775; in the data active means fluorescence above about 47
RGS8-Gao reg = regulators of human RGS8-Galphao interaction. P09471. multiplexed bead flow cytometry, RGS8-Galphao binding; actives lie on both sides. response (percent of control binding), % at 10 µM. 0.34% of 220,000 active; in the data active means response below about 60% or above about 140%; inactive means in between;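 further: Galphao activated as the GDP aluminium fluoride complex binding bead-coupled RGS8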
RGS7-Gao reg = regulators of human RGS7-Galphao interaction; P09471; Multiplexed bead flow cytometry, RGS7-Galphao binding; actives lie on both sides; binding response (% of control), % at 10 µM; 0.35% of 220,000 active; AID 1439; in the data active means binding response below about 49% or above about 150%; inconclusive means no clear call, values can overlap the other calls; inactive means in between;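 further: fluorescent Galphao held in activated GDP-AlF4 state binding bead-coupled RGS7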
GSH bead fluor = GSH bead compound fluorescence profile; GSH beads flow cytometry, compound fluorescence 488/530 nm; hits give high values; AID 1776; fluorescence (KMESF) at 10 µM; 0.25% of 190,000 active; in the data active means fluorescence above about 89;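 further: glutathione beads carrying GST-tagged Bcl family fusion proteins plus one bare bead set; values are compound well signal with DMSO vehicle wells as background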
RGS4-Gao reg = human RGS4-Galphao interaction regulation; P09471; Multiplexed bead flow cytometry, RGS4-Galphao binding; actives lie on both sides; binding response (% of control), % at 10 µM; 0.33% of 220,000 active; AID 1415; in the data active means binding response below about 49% or above about 150%; inactive means in between;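 further: fluorescent Galphao activated with aluminum fluoride binding bead-coupled RGS4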
RGS16-Gao HTS = modulates binding between human RGS16 and Galphao; 0.38% of 220,000 active; binding response (% of control), % at 10 µM; O15492+P09471; bead-based flow cytometry RGS16-Galphao binding, fluorescence; actives lie on both sides; AID 1441;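 further: Galphao activated by GDP with aluminum fluoride before binding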
Target sequence (O15492 whole entry, looked up): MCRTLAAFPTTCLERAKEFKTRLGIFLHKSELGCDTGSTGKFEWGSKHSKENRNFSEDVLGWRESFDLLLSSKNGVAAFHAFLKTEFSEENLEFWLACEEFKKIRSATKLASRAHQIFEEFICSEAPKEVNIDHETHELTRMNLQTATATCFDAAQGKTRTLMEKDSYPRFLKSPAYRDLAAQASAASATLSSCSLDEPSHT
Target sequence (P09471 whole entry, looked up): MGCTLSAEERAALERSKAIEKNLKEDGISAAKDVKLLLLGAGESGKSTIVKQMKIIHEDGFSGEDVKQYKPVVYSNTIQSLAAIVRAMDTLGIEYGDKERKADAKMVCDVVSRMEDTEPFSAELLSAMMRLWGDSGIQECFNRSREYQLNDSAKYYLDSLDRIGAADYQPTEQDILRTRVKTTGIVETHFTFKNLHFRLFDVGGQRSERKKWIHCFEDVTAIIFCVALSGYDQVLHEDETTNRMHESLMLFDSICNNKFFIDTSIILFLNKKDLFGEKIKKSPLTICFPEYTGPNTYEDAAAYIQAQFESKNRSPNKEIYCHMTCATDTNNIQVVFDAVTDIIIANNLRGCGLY
RGS-Gao = modulates binding between human RGS4 and Galphao; RGS4–Galpha-o binding response, % at 10 µM; shares compounds with RGS16-Gao HTS; 99% of 1,600 active; AID 1504; multiplexed bead flow cytometry, RGS–Galpha-o binding;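 further: fluorescently labeled Galpha-o bound to GDP with aluminium fluoride binding biotinylated RGS beads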
Target sequence (P09471 whole entry, looked up): as above
Target sequence (P49798 whole entry, looked up): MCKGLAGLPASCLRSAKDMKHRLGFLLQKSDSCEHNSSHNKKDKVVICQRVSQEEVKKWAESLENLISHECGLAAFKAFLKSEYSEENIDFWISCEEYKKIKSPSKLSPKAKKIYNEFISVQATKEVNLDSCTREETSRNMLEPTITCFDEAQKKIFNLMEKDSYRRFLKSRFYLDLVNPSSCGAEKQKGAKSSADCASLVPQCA
Biotin-avidin = counter-screen: compounds disrupting biotin binding to avidin beads. 1,700 tested, under 10 active. AID 1783. streptavidin beads, fluorescein-biotin binding, flow cytometry. shares compounds with RGS16-Gao HTS. inhibition, % at 10 µM;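 active means inhibition above 50%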;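 further: median green fluorescence of gated singlet beads compared with DMSO control wells; 0% = DMSO wells and 100% = complete loss of bead fluorescence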
RGS8-Gao confirm = confirmation of regulators of human RGS8-Galphao interaction | shares compounds with RGS16-Gao HTS | bead-based flow cytometry RGS8-Galphao binding, fluorescence; actives lie on both sides | binding response (% of control), % at 10 µM | 3% of 1,700 active; in the data active means binding response below about 72% or above about 130%; inactive means in between;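 further: Galphao activated as GDP AlF4 complex before binding bead RGS8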
RGS7-Gao confirm = confirmation of regulators of human RGS7-Galphao interaction | shares compounds with RGS16-Gao HTS | bead-based flow cytometry RGS7-Galphao binding; actives lie on both sides | response (percent of control binding), % at 10 µM | 7.8% of 1,700 active; in the data active means response below about 75% or above about 130%; inactive means in between;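 further: fluorescent Galphao activated with GDP and aluminum fluoride binding bead-coupled RGS7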
RGS16-Gao single = confirmation of regulators of human RGS16-Galphao interaction; response (% of control binding), % at 10 µM; bead-based flow cytometry, RGS16-Galphao binding; actives lie on both sides; AID 1838; 4% of 1,700 active; shares compounds with RGS16-Gao HTS; in the data active means response below about 74% or above about 130%; inactive means in between;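 further: Galphao activated as the GDP aluminium fluoride complex binding bead-coupled RGS16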
RGS4-Gao single = RGS4-Galphao interaction regulation, single point confirmation | 4% of 1,700 active | shares compounds with RGS16-Gao HTS | RGS4-Galphao binding, multiplexed bead flow cytometry; actives lie on both sides | binding response (% of control), % at 10 µM; in the data active means binding response below about 74% or above about 130%; inactive means in between
RGS19-Gao single = confirmation of regulators of human RGS19-Galphao interaction; shares compounds with RGS16-Gao HTS; bead-based flow cytometry RGS19-Galphao binding; actives lie on both sides; response (percent of control binding), % at 10 µM; 5% of 1,700 active; AID 1841; in the data active means response below about 50% or above about 160%; inactive means in between;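 further: 100% = no compound control and 0% = blank background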
Starred values were filed as active, the others as inactive; i = inactive; ? = inconclusive; . = not tested or not shown; [ ] = another dose, or the depositor's remark. A selection: hits, their analogues and other compounds. The true share with any hit is near 1.2%. Unless noted, how the calls were made is not given here.

SMILES | Avidin fluor | RGS8-Gao reg | RGS7-Gao reg | GSH bead fluor | RGS4-Gao reg | RGS16-Gao HTS | Biotin-avidin | RGS8-Gao confirm | RGS7-Gao confirm | RGS16-Gao single | RGS4-Gao single | RGS19-Gao single | others
COc1ccc(C)cc1NC(=O)C(Sc1nnc(Nc2cc(C)ccc2OC)s1)c1ccccc1 (stereo not given) | -3 | 3.4* | 7.2* | 8 | 10.6* | -13.1* | -2.2 | 105.5 | 109.5 | 106.6 | 103.7 | 97.6
CCCCCNCc1ccc(OCc2ccc(Cl)nc2)c(OC)c1 | 25 | 132.0 | 124.9 | 10 | 116.1 | 265.6*[activator] | -1.7 | 101.8 | 94.9 | 102.7 | 100.9 | 112.7 | RGS-Gao=116.1*
CCOc1cc(-c2nc(C)c(C(C)=O)n2O)ccc1OCC(=O)Nc1ccc(F)cc1 | 64* | 103.4 | 158.3*[activator] | 10 | 110.4 | 114.0 | -1.2 | 92.7 | 90.0 | 91.5 | 100.9 | 77.3 | RGS-Gao=110.4*
CC(c1ccccc1C(O)(c1ccccc1)c1ccccc1)N(C)C (stereo not given) | -3 | 13.7* | 7.0* | 9 | 16.8* | -42.8 | 1.0 | 104.4 | 107.1 | 108.4 | 106.7 | 90.8
Cc1cc(NC(=O)c2ccco2)ccc1-n1cnnn1 | 13 | 96.5 | 104.9 | 11 | 101.2 | 104.1 | . | . | . | . | . | .
COc1ccc(C(CC(=O)O)NS(=O)(=O)c2ccc(C)cc2)cc1OC (stereo not given) | 0 | 12.4* | 11.8* | 36 | 20.9* | 12.5* | -0.5 | 100.0 | 98.2 | 98.2 | 99.8 | 99.1
Cn1ncc([N+](=O)[O-])c1C(=O)Nc1ccc(-c2nc3ccccc3[nH]2)cc1 | . | . | . | 13 | . | . | 0.0 | 104.5 | 107.5 | 101.0 | 103.6 | 101.1
CCC(=O)N1CCc2cc(S(=O)(=O)NC(Cc3ccccc3)C(=O)NC3CCCCC3)ccc21 (stereo not given) | 13 | 106.7 | 104.4 | 22 | 104.1 | 105.0 | . | . | . | . | . | .
C/C(=N/NC(=O)CN1CCN(S(=O)(=O)c2ccc(C)cc2)CC1)c1ccco1 | 6 | 91.4 | ? | . | 81.7 | 85.7 | . | . | . | . | . | .
CC(OC(=O)c1ccccc1NS(=O)(=O)c1cccc(N)c1)C(=O)N(C)Cc1ccccc1 (stereo not given) | 8 | 73.0 | 85.6 | 8 | 91.3 | 12.0* | 1.1 | 100.3 | 104.3 | 101.7 | 102.1 | 90.9 | RGS-Gao=91.3*
CCNC(=O)c1c(NC(=O)C2COc3ccccc3O2)sc2c1CCCC2 (stereo not given) | 3 | 185.5*[activator] | 155.2*[activator] | 22 | 170.3*[activator] | -528.0 | -0.1 | 104.8 | 110.3 | 104.0 | 104.9 | 95.1
Cc1ccc2nc(-c3ccc(SCC(=O)Nc4ccc5c(c4)OCCO5)nc3)[nH]c2c1 | 5 | 101.3 | 103.0 | 12 | 101.7 | 100.4 | . | . | . | . | . | .
O=C(COC(=O)c1sc2ccccc2c1Cl)NCC1CCCCC1 | 11 | 99.3 | 103.7 | 11 | 99.9 | 104.6 | . | . | . | . | . | .
CCOC(=O)c1c(C)n(C)c2ccc(O)c(CN3CCN(C)CC3)c12 | 3 | 150.3*[activator] | 121.0 | 47 | 131.2 | 344.9 | 3.2 | 94.3 | 101.6 | 95.8 | 98.0 | 95.2 | RGS-Gao=131.2*
CCOC(=O)CSc1nc2ccccc2c(=O)n1CC1CCCO1 (stereo not given) | 4 | 56.6* | 71.8 | 15 | 70.8 | 6.7 | 0.4 | 100.7 | 100.0 | 100.2 | 100.6 | 94.7 | RGS-Gao=70.8*
Cc1cccc(OCc2nnc(SCc3cc(=O)[nH]c4ccccc34)n2-c2ccccc2)c1 | 6 | 96.9 | 103.0 | 11 | 100.9 | 69.0 | . | . | . | . | . | .
Cc1ccc2cccc(S(=O)(=O)N3CCCc4ccccc43)c2n1 | 10 | 101.2 | ? | 17 | 101.7 | 103.0 | . | . | . | . | . | .
COc1ccc(NC(=O)c2ccc(-c3nn(C)c(=O)c4ccccc34)cc2)cc1C(N)=O | 7 | 106.3 | ? | . | 97.4 | 104.9 | . | . | . | . | . | .
N=C1/C(=C\c2ccc(OCc3ccccc3)cc2)C(=O)N=C2SC(N3CCCC3)=NN12 | 6 | 94.2 | 84.8 | 18 | 88.1 | 92.0 | . | . | . | . | . | .
COC(=O)CNC(c1ccccc1)c1cc(Br)ccc1NC(C)=O (stereo not given) | 6 | 73.1 | 78.9 | 18 | 93.9 | 102.3 | 0.9 | 101.8 | 102.5 | 98.3 | 102.6 | 105.6
N#CC1CCN(c2ncccc2[N+](=O)[O-])CC1 | 13 | 105.7 | ? | . | 282.4*[activator] | 174.9 | 1.1 | 98.4 | 99.2 | 97.8 | 100.0 | 92.1
CC(C)(C)NC(=O)CSc1nc(N)c(-c2ccccc2)c(=O)[nH]1 | 15 | 105.2 | 99.1 | 14 | 102.6 | 109.0 | . | . | . | . | . | .
O=C(NC(=S)Nc1nc2ccccc2s1)c1cccs1 | 14 | 103.1 | 105.5 | 6 | 107.2 | 109.2 | . | . | . | . | . | .
O=C(NCc1ccco1)C(=O)c1cn(CC(=O)N2CCCCC2)c2ccccc12 | 13 | 100.3 | 95.9 | 9 | 95.9 | 104.1 | . | . | . | . | . | .
CC1CCCC(C)N1CC(O)COCC1COc2ccccc2O1 (stereo not given) | 14 | 101.0 | 99.8 | 67 | 102.1 | 100.7 | . | . | . | . | . | .
SMILES | Avidin fluor | RGS8-Gao reg | RGS7-Gao reg | GSH bead fluor | RGS4-Gao reg | RGS16-Gao HTS | Biotin-avidin | RGS8-Gao confirm | RGS7-Gao confirm | RGS16-Gao single | RGS4-Gao single | RGS19-Gao single | others
O=c1oc2ccccc2c(O)c1C=Nc1cccnc1 | 12 | 101.8 | 106.2 | 25 | 101.9 | 106.1 | . | . | . | . | . | .
COc1ccccc1N1CCN(C(=O)c2c(-c3ccccc3Cl)noc2C)CC1 | 10 | 77.1 | 73.7 | 9 | 63.6 | -10.6* | 0.5 | 99.8 | 100.7 | 98.2 | 97.6 | 101.6 | RGS-Gao=63.6*
CCNC(=O)NC(=O)CSc1nc2ccccc2n1CCOC | 40 | 102.8 | 100.6 | 17 | 99.5 | 99.2 | . | . | . | . | . | .
CCCCNC(=O)c1ccc(N2CCC3(CC2)OCCO3)c([N+](=O)[O-])c1 | 9 | 77.8 | 93.4 | 9 | 94.2 | 21.1* | -1.5 | 92.6 | 90.9 | 93.1 | 91.9 | 90.7 | RGS-Gao=94.2*
CC(/C=C1\SC(=O)N(CCCC(=O)O)C1=O)=C\c1ccccc1 | 2 | 131.8 | 160.2*[activator] | 13 | 165.1*[activator] | 82.8 | -1.1 | 100.7 | 97.9 | 97.0 | 98.4 | 104.1
COc1ccc(NC(=O)c2sccc2C)cn1 | 6 | 102.5 | 102.2 | 11 | 101.9 | 103.5 | . | . | . | . | . | .
